TDP1 cell noCPT: qHTS for Inhibitors of human tyrosyl-DNA phosphodiesterase 1 (TDP1): qHTS in cells in absence of CPT; DT40 Tdp1-/- hTDP1 cells, no CPT, ATP luminescence, 48 h; Potency, µM (top dose mostly 46.2 µM), for the others: at the highest dose activity change, negative = growth inhibition, usual class: inhibitors; 15% of 420,000 active; AID 686978, 2013; further: potency means the concentration at half of the fitted maximal effect; nearly all actives have a fitted effect of over 55% in size
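A cellular qHTS used chicken DT40 cells lacking endogenous Tdp1 but carrying stably transfected human TDP1. Compounds were applied without camptothecin, and cell growth kinetics were judged by ATP-dependent luminescence after ≥48 hr.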
HT1080 IDH1KD tx: kills HT-1080 cells with IDH1 knockdown; Potency, µM (titrated, usually from 46.1 µM), inactives show at the top dose activity, negative = toxicity, usual class: cytotoxic; 2% of 360,000 active; HT-1080 IDH1 knockdown viability, ATP luminescence, 48 h;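 further: potency means the concentration at half of the fitted maximal effect; 0% = DMSO wells and -100% = cell-free medium wells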
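After a 2 h attachment period, IDH1KD HT-1080 cells took pin-transferred compound for 48 h at 37 °C; ATP-based luminescence after 10 min room-temperature reagent incubation reported viability.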
HT1080-NT tox: kills 2HG-producing HT-1080-NT fibrosarcoma cells; 1.6% of 360,000 active; Potency, µM (titrated, usually from 46.1 µM), for the others: at the highest dose activity, negative = less viability, most hits filed as cytotoxic; HT-1080-NT fibrosarcoma viability, CellTiter-Glo ATP luminescence, 48 h;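 further: NT is the 2HG producing partner of a matched IDH1 knockdown line; potency means the concentration at half of the fitted maximal effect; 0% = DMSO-treated cells and -100% = media-only wells without cells; nearly all actives have a fitted effect of over 55% in size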
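Viability of the 2HG-overproducing fibrosarcoma line after 48 hours of compound exposure at 37 degrees C was determined by luminescence with CellTiter-Glo, and concentration-effect curves were then fitted and categorized.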
IL1B secr inh: inflammasome signaling inhibition, IL-1 beta readout | THP-1 LPS/ATP IL-1B secretion, AlphaLISA, 16 h; hits give low values | activity change, % at 57.5 µM | 4.7% of 360,000 active; in the data active means activity change below about -50%; inconclusive means mostly about -30% to -49%
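Secreted IL-1B measured by AlphaLISA bead assay after 16 h compound exposure of THP-1 cells; compounds (final up to 57.5 uM) added 1 h before LPS (250 ng/mL) and ATP (1.25 mM) stimulation; lower signal means less secretion.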
ALOX12 inh: inhibitors of human 12S-lipoxygenase ALOX12 | Potency, µM (doses to about 108 µM), without a hit: top-dose activity change, negative = inhibition, usual class: inhibitors | AID 1671190 | purified 12hLO, xylenol orange hydroperoxide absorbance | 1.1% of 580,000 active; further: potency means the concentration at half of the fitted maximal effect
Target sequence (P18054 whole entry, looked up): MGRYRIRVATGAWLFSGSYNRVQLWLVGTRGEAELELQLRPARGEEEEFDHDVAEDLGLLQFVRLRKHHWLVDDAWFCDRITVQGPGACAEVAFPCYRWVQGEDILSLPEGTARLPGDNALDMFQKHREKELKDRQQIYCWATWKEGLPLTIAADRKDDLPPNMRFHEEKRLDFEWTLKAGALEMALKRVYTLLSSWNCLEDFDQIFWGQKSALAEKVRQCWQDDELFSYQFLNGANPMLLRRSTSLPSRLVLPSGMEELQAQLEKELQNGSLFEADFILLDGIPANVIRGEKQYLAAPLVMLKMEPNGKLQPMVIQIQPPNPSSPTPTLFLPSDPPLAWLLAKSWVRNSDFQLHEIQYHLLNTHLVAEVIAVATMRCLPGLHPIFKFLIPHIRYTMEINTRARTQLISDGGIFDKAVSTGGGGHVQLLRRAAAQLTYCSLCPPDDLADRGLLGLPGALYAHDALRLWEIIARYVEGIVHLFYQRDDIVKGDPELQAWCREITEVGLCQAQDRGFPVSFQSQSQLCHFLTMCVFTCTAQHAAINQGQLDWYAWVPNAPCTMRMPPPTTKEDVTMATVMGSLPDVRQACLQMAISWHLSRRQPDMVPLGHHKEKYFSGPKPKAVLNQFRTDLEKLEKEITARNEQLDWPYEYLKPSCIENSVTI
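Hydroperoxide product was detected by ferrous iron/xylenol orange as the 573 to 405 nm absorbance ratio. Arachidonic acid at 40 uM (final) was turned over for 30 min at room temperature by 150 nM human 12hLO, pH 7.0 Hepes buffer, after 15 min compound preincubation.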
DT40 TDP1 CPT: growth inhibition of DT40 Tdp1-/-;hTDP1 cells with camptothecin (screen for TDP1 inhibitors). chicken DT40 Tdp1-/-;hTDP1 cells + 20 nM CPT, ATP luminescence, 48 h. Potency, µM (highest dose often 46.2 µM), for the others: at the top dose activity change, negative = growth inhibition, most hits filed as inhibitors. 12% of 420,000 active. AID 686979; further: potency means the concentration at half of the fitted maximal effect; nearly all actives have a fitted effect of over 55% in size
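Chicken DT40 Tdp1-/- cells complemented with human TDP1, 400 cells/well, exposed to compounds plus 20 nM camptothecin for at least 48 h at 37 C; viability read as ATP content by CellTiter-Glo luminescence.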
* hit, by the source's call; i = inactive; ? = inconclusive; · = no result given; [ ] = remark or other dose. The full list was thinned out, with hits kept by preference. Unless noted, the call rests on the fitted dose curve; in most records, active means well fitted curve in the direction sought with a large enough effect; inconclusive means small, poorly fitted or top-dose-only effect, or another doubt; inactive means no such curve, though single readings can be large; an effect the other way counts as inactive or inconclusive. Unless noted, on the % scale 0 is the no-effect control and ±100 the full control effect.

SMILES	TDP1 cell noCPT	HT1080 IDH1KD tx	HT1080-NT tox	IL1B secr inh	ALOX12 inh	DT40 TDP1 CPT
CCCN1CNC(=S)N(N2CN(CCC)CNC2=S)C1	·	·	·	·	13µM*	·
CCN(CC)C(=O)c1cccc(-c2ccc(OC)cc2)c1	22%	-3%	2%	-5	-23%	-28%
O=C(Nc1ccc(Cl)c([N+](=O)[O-])c1)c1ccc(NCCCN2CCOCC2)c([N+](=O)[O-])c1	2.3µM*	0%	-1%	0	-2%	2.3µM*
CC1=CCC2C(=O)N(c3cccc(C(=O)N(C)C4CCCCC4)c3)C(=O)C2C1 (stereo not drawn)	-25%	1%	5%	-21	4%	-29%
Cc1ccc(NC(=O)c2ccc3c(c2)N(S(C)(=O)=O)CC3)c(C)c1	·	·	·	·	30%	·
Cc1cn2nc(C(=O)Nc3ccc(C)c(F)c3)cc2c(N2CCSCC2)n1	·	·	·	·	56%	·
COc1ccc(C(=O)NCC(c2ccc3c(c2)OCO3)N2CCN(C)CC2)cc1 (stereo not drawn)	-23%	·	·	·	0%	1%
CCOC(=O)N1CCC(n2c(SCC(=O)NCc3ccco3)nc3ccsc3c2=O)CC1	18µM*	-3%	8%	33	·	23µM*
CSc1ccccc1C(=O)Nc1nc(-c2nc3ccccc3s2)cs1	·	·	·	·	-17%	·
Cc1cc(C(=O)CSc2nc3ccccc3[nH]2)c(C)n1Cc1ccco1	5.8µM*	?	?	-18	-7%	8.2µM*
COc1cccc(C(=O)NCC2CCCN(Cc3ccc(C)s3)C2)c1OC (stereo not drawn)	·	·	·	·	50%	·
CS(=O)(=O)N1CCc2cc(-c3csc(NC(=O)Cc4ccccc4)n3)ccc21	?	?	?	?	-29%	?
CCS(=O)(=O)c1nc(S(=O)(=O)c2ccc(Cl)cc2)c(NCc2ccccc2Cl)s1	?	·	·	·	-16%	?
Cc1cc(/C=C/c2ccnc3ccccc23)ccc1N	20µM*	·	·	·	·	8.9µM*
CN1CCN(c2ccccc2NC(=O)c2cccc(OCc3ccccc3)c2)CC1	21µM*	18µM*	?	-65*	12%	?
CCn1c(=O)c2c(nc(-n3nc(C)cc3C)n2CC)n(C)c1=O	·	·	·	·	31%	·
CCOc1cccc(-c2nnc3n2N=C(c2cc(OC)ccc2OC)CS3)c1	8.2µM*	-29%	-30%	-25	0%	?
COC(=O)C1C(=O)C2=C(CC1C)NC(C)=C(C(=O)OCCOc1ccccc1)C2c1ccc(C)o1 (stereo not drawn)	16µM*	-2%	2%	0	8%	23µM*
Cn1c(OCc2cccnc2)nc2c1c(=O)n(Cc1cccc(Cl)c1)c(=O)n2C	·	·	·	·	1%	·
C=CCNC(=O)CN1CCN(c2nc3ccccc3o2)CC1	·	·	·	·	2%	·
Cc1ccc(C)c(N2CCN(C(=O)C3CCC(CNS(=O)(=O)c4ccc(Br)s4)CC3)CC2)c1 (stereo not drawn)	5.8µM*	·	·	·	?	5.8µM*
O=C(CN1C(=O)COc2ccc(S(=O)(=O)N3CCCCCC3)cc21)N1CCN(c2ccc(F)cc2)CC1	21µM*	·	·	·	-8%	23µM*
Nc1c2c(nc3ccn(-c4ccccc4)c(=O)c13)CCCCC2	?	16%	26%	-58*	i	-12%
CCOC(=O)C1=CCN(S(=O)(=O)c2ccccc2F)C1c1ccccc1 (stereo not drawn)	16µM*	6%	8%	47	5%	?
Cc1ccc(-c2c(NC(=O)c3cccc([N+](=O)[O-])c3)oc3ccccc3c2=O)cc1	·	·	·	·	-11%	·
SMILES	TDP1 cell noCPT	HT1080 IDH1KD tx	HT1080-NT tox	IL1B secr inh	ALOX12 inh	DT40 TDP1 CPT
COc1ccc(-c2cc(C(=O)c3c(N)n(C)c(=O)n(C)c3=O)c3ccccc3n2)cc1	?	-24%	-23%	-2	1%	-28%
CCC(C)[C@H](NC(=O)Nc1cc(OC)cc(OC)c1)C(=O)O (stereo partly drawn)	·	·	·	·	-1%	·
Cc1cc(C)c(OCCCCN2CCC(C)CC2)c(Br)c1	?	?	?	-78*	-10%	?
COc1cc2nc(NC(=O)c3ccc(S(=O)(=O)N4CCc5ccccc54)cc3)sc2cc1OC	15µM*	·	·	·	?	21µM*
CCOC(=O)c1c(NC(=O)CSc2cn(CCNC(=O)c3ccccc3OC)c3ccccc23)sc2c1CCC2	?	·	·	·	0%	?
COc1ccccc1C1C=C(c2ccc(F)cc2)Nc2nc(-c3ccc(Cl)cc3)nn21 (stereo not drawn)	16µM*	·	·	·	0%	21µM*
CCOC(=O)c1ccccc1NC(=O)CSc1c(CC(C)C)cnc2c1c(=O)n(C)c(=O)n2C	·	·	·	·	-1%	·
COc1cc2c(c(OC)c1)C(c1cccc(Cl)c1Cl)C1=C(CCCC1=O)N2 (stereo not drawn)	·	·	·	·	-18%	·
O=C(NCC(O)c1ccc(F)cc1)Nc1ccc(F)cc1 (stereo not drawn)	·	·	·	·	47%	·
O=C(Nc1ccc(Br)cc1)c1cccc2c1C(=O)N(C1CCCCC1)C2	-2%	4%	6%	3	4%	-27%
COc1ccc2nc(SCC(=O)Nc3ccc4sc(C)nc4c3)c(C#N)cc2c1	8.2µM*	-1%	2%	13	?	13µM*
CCOc1cc(C(=O)Nc2ccc(N3CCOCC3)cc2)cc(Br)c1OC	26µM*	?	?	0	363%	?
O/N=C/c1cccc(OCc2ccncc2)c1	·	·	·	·	-15%	·
COc1ccc(C(=O)N2CCCCCNC(=O)[C@@H]3CCC[C@@H]32)c(OC)c1	·	·	·	·	41%	·
COc1ccc(CN(C)C(=O)c2ccc(Oc3ccccc3)cc2)cc1F	?	-6%	-20%	-74*	2%	-27%
CCCCSc1nnc([C@H](CC(C)C)NC(=O)OC(C)(C)C)o1	?	0%	3%	37	-16%	18µM*
Cc1cc(C)c(C#N)c(SCc2cc(=O)oc3cc(C)c(O)cc23)n1	·	·	·	·	-46%	·
COCCn1c(C)cc(C(=O)COc2ccc(N(C)S(=O)(=O)c3ccc(C)cc3)cc2)c1C	?	-18%	-2%	2	?	18µM*
c1ccc(C(c2ccccc2)c2noc(CN3CCC(c4ccncc4)CC3)n2)cc1	?	-14%	-13%	-17	5%	21µM*
COCCCNC(=S)NNC(=S)Nc1ccccc1	-18%	2%	9%	·	?	11%
Nn1c(Cc2cccc3ccccc23)nnc1SCc1c(F)cccc1Cl	-29%	0%	2%	-28	-5%	?
